A number with no mark means an inactive call.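 Rule for the calls: active = AUC reduced over 20% with Padj below 0.05 in at least 2 of 3 replicates; inactive = otherwise.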
Columns and labels:
Assay in all cases: growth AUC relative to DMSO control (median of replicates) (fraction); higher = more growth (less inhibition), active = hit call of the paper
Details in all cases: 20 µM; 24 h
Coprococcus comes = tested on: Coprococcus comes
Outline: (§1)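 Three biological replicates, each grown on a separate day, were combined as a median for every value. In each, a gut bacterial monoculture in mGAM started at OD600 0.05 and grew anaerobically at 37 °C with 20 µM compound (1% DMSO), with OD600 read hourly over 24 h. Area under the growth curve was normalised against the plate median of solvent-only wells, or against row and column medians on the industrial chemical plate, after the minimum OD was set to 0.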

Escherichia coli ED1a = tested on: Escherichia coli ED1a
Outline: as §1

Escherichia coli IAI1 = tested on: Escherichia coli IAI1
Outline: as §1

Eubacterium rectale = tested on: Eubacterium rectale
Outline: as §1

[1] = tested on: Fusobacterium nucleatum subsp. animalis
Outline: as §1

Lactobacillus gasseri = tested on: Lactobacillus gasseri
Outline: as §1

Lactobacillus paracasei = tested on: Lactobacillus paracasei
Outline: as §1

Odoribacter splanchnicus = tested on: Odoribacter splanchnicus
Outline: as §1

[2] = tested on: Parabacteroides distasonis
Outline: as §1

Parabacteroides merdae = tested on: Parabacteroides merdae
Outline: as §1

Roseburia intestinalis = tested on: Roseburia intestinalis
Outline: as §1

Streptococcus salivarius = tested on: Streptococcus salivarius
Outline: as §1

SMILES | growth AUC (Coprococcus comes) | growth AUC (Escherichia coli ED1a) | growth AUC (Escherichia coli IAI1) | growth AUC (Eubacterium rectale) | growth AUC [1] | growth AUC (Lactobacillus gasseri) | growth AUC (Lactobacillus paracasei) | growth AUC (Odoribacter splanchnicus) | growth AUC [2] | growth AUC (Parabacteroides merdae) | growth AUC (Roseburia intestinalis) | growth AUC (Streptococcus salivarius)
CCOP(=S)(OCC)Oc1ccc(=O)n(-c2ccccc2)n1 | 0.973 | 0.965 | 0.97 | 0.956 | 0.955 | 0.928 | 1.01 | 0.986 | 0.922 | 0.974 | 0.988 | 0.983
CCC(CC)Nc1c([N+](=O)[O-])cc(C)c(C)c1[N+](=O)[O-] | 0.982 | 0.987 | 0.947 | 0.979 | 0.93 | 0.858 | 0.935 | 1.11 | 0.974 | 0.942 | 0.897 | 0.959
COCC(=O)N(c1c(C)cccc1C)[C@H](C)C(=O)OC | 1.04 | 1.02 | 1.05 | 1.01 | 1.02 | 0.957 | 1 | 1.03 | 1.05 | 1.05 | 0.966 | 1.02
CCSC(=O)N(CC)C1CCCCC1 | 0.988 | 0.987 | 1.03 | 1.01 | 1.01 | 1.2 | 1 | 0.975 | 1.07 | 1.03 | 1.07 | 0.948
CCc1nn(C)c(C(=O)NCc2ccc(Oc3ccc(C)cc3)cc2)c1Cl | 0.959 | 0.986 | 0.997 | 0.96 | 0.952 | 1.1 | 0.942 | 0.896 | 0.947 | 0.975 | 0.924 | 0.986
CN(C)NC(=O)CCC(=O)O | 0.998 | 0.988 | 1.01 | 0.926 | 0.956 | 1.01 | 1.02 | 0.989 | 1.03 | 1.02 | 0.953 | 0.951
C=CCC1=C(C)C(OC(=O)[C@@H]2[C@@H](C=C(C)C)C2(C)C)CC1=O (some centres not stated) | 1.03 | 1.01 | 0.988 | 0.919 | 1 | 0.962 | 0.968 | 1.07 | 0.9 | 0.999 | 1.05 | 1.01
CCOP(=S)(OCC)SCS(=O)CC (configuration not stated) | 1.03 | 0.996 | 1.01 | 0.995 | 1.04 | 0.95 | 0.95 | 1.06 | 1.09 | 0.998 | 0.995 | 0.976
CC(Oc1ccc(Oc2ccc(Cl)cc2Cl)cc1)C(=O)O (racemic) | 0.943 | 0.974 | 1.02 | 0.988 | 0.961 | 1.16 | 0.999 | 1.09 | 1.06 | 0.956 | 0.989 | 0.934
Cc1cc(Cl)ccc1OCC(=O)O.O.[Na] | 1 | 1.01 | 1 | 1.15 | 1.07 | 0.864 | 0.994 | 1.03 | 0.95 | 1.04 | 1.02 | 0.986
C#CCC1=C(C)C(OC(=O)C2C(C=C(C)C)C2(C)C)CC1=O (configuration not stated) | 0.997 | 1.02 | 1 | 1.03 | 1.06 | 0.998 | 1 | 1.11 | 0.952 | 0.946 | 0.921 | 0.959
CSC1=N[C@@](C)(c2ccccc2)C(=O)N1Nc1ccccc1 | 0.988 | 1.01 | 0.993 | 1.08 | 1.2 | 0.853 | 0.968 | 0.924 | 0.872 | 0.953 | 0.997 | 1.01
CCC(C)(CC)c1cc(NC(=O)c2c(OC)cccc2OC)on1 | 1.03 | 1.01 | 0.988 | 0.986 | 0.986 | 0.932 | 1.02 | 1.04 | 1 | 0.939 | 0.963 | 0.979
CC(=NCc1ccc(Cl)nc1)NC#N | 1 | 1.02 | 1.03 | 1 | 1.09 | 0.997 | 1.03 | 1.04 | 0.999 | 0.968 | 0.997 | 1
CCc1cnc(C2=NC(C)(C(C)C)C(=O)N2)c(C(=O)O)c1 (configuration not stated) | 0.975 | 0.995 | 1 | 0.962 | 0.981 | 1.04 | 0.924 | 0.961 | 0.989 | 1.01 | 1.02 | 1.02
CCOP(=S)(OCC)SCS(=O)(=O)CC | 1.02 | 1.01 | 0.992 | 1.07 | 1.14 | 0.95 | 0.967 | 0.993 | 0.999 | 0.974 | 0.947 | 1.01
COC(=O)/C(C)=C/OP(=S)(OC)OC | 0.989 | 0.987 | 0.97 | 0.95 | 1.01 | 1.06 | 1.07 | 0.95 | 1.03 | 0.999 | 0.981 | 1.01
C/C(=N\NC(=O)Nc1cc(F)cc(F)c1)c1ncccc1C(=O)[O-].[Na+] | 1.01 | 0.973 | 0.995 | 1.12 | 1.09 | 0.796 | 0.975 | 1.07 | 0.875 | 1.01 | 1.06 | 0.988
[Cl][Sn]([c]1ccccc1)([c]1ccccc1)[c]1ccccc1 | 0.0492 (active) | 0.981 | 0.964 | 0.0221 (active) | 0.897 | 0.383 | 0.83 | 0.0358 (active) | 0.048 (active) | 0.0101 (active) | 0.0424 (active) | 0.859
CN(C)C(CSS(=O)(=O)[O-])CSS(=O)(=O)O.[Na+] | 0.987 | 1.03 | 1.01 | 1.5 | 1.11 | 0.952 | 0.984 | 1.05 | 0.979 | 1.03 | 1.06 | 0.979
O=[N+]([O-])c1cc(C(F)(F)F)c(Cl)c([N+](=O)[O-])c1Nc1ncc(C(F)(F)F)cc1Cl | 0.953 | 0.98 | 0.986 | 0.995 | 0.885 | 0.807 | 0.578 (active) | 1.02 | 0.905 | 0.0369 (active) | 0.989 | 0.822

Reference: the supplement of paper PMC12669032
